In PubChem BioAssay AID977606 (Broad Institute, 2014) one finds outcome data, which are given here for 76 compounds.

About 430 (29%) of roughly 1,500 compounds were called active. No rule for the calls is given here. A selection follows. A call without a number means that no potency is given here. Potency and affinity values are given separately.

The nature of the test: insulin secretion activators without glucose, dose response, counter-screen for glucose-dependent insulin secretion activators, cell-based, INS-1E, Gaussia luciferase, luminescence, cherry-pick (AID 977606). The conditions noted are these: INS-1E Gaussia luciferase insulin secretion, no glucose, 100% = twice neutral-control luminescence; series mostly up to 35 µM. For orientation: Counterscreens check selectivity or assay interference.
Consider `COc1ccc(-c2cnnn2-c2ccc(N)cc2)cc1OC`, for which the result was inactive. The result for `CCOC(=O)c1cc(-c2ccncc2)nc2c1c(C)nn2-c1ccccn1` reads “inactive”; that for `CCOC(=O)c1nc2nc(-c3cccs3)cc(C(F)(F)F)n2n1`, “inactive”. Consider `CCN(CC)C(=O)C1(P(=O)(c2ccccc2)c2ccccc2)CCC1`, for which the compound was classed as inactive. Next, `CCCNC(=O)C1(C)CCCN(Cc2cccn2C)C1` (stereo unspecified): “inactive”; `CC(C)(C)c1ccc(S(=O)(=O)N2CC(C(=O)O)Oc3ccc(Cl)cc32)cc1` (stereo unspecified): “inactive”; `N#CCCCc1cc2ccccc2cn1`: “inactive”. For `Cc1cc(Br)c2c(c1)C1(OCCO1)C(=O)N2`, the result was inactive.

With `CCCc1c(C)c2ccc(OCC(C)=O)cc2oc1=O`, the result was inactive. With `CNc1nc(-c2ccccc2)cc(-c2ccccc2)n1`, the result was inactive. Consider `CCS(=O)(=O)c1nc(S(=O)(=O)c2ccc(C)cc2)c(N2CCC(O)CC2)s1`, for which the result was inactive. The result for `O=C(Nc1cccc(Cl)c1)c1cnn2cccnc12` reads “inactive”; that for `O=C(Cn1cnc2sc(-c3ccccc3)cc2c1=O)NCCc1ccccc1`, “inactive”; that for `COc1ccc(/C=N/NC(=O)Cn2cnc3ccccc3c2=O)cc1OC`, “inactive”. The result for `COc1ccc(C(C)=O)cc1Cn1cnc2c(cnn2C)c1=O` reads “inactive”. Regarding `CCc1nc2ccc(C(=O)NCCCN(C)C)cn2c1N(C)Cc1ccc(OC)cc1`, the compound was classed as inactive. With `COc1ccc(C2=NN(C(=O)c3ccco3)C(c3ccco3)C2)cc1OC` (stereo unspecified), the result was inactive.

In the case of `O=C(CCn1ccc2cc(S(=O)(=O)N3CCCC3)ccc21)NCc1cccc(F)c1`, the call was inactive. Next, `Cc1cc(Cl)ccc1-c1nc(NCc2ccccc2)nc2ccsc12`: “inactive”; `c1ccc(CNc2nc(Oc3ccncc3)c3sccc3n2)cc1`: “inactive”. Next, `COc1ccc(C2C3CCCCC3(O)CCN2C(=O)c2cccs2)cc1` (stereo unspecified): “inactive”. The result for `CCn1c(SCc2cc(=O)[nH]c3ccccc23)nc2c1c(=O)n(C)c(=O)n2C` reads “inactive”; that for `C=CCN(Cc1ccc(OC)c(OC)c1)C(=O)N1CCOCC1`, “inactive”; that for `S=C(NCc1ccccc1)Nc1ccc2cn[nH]c2c1`, “inactive”. As to `CCC(=O)Nc1nnc(Sc2ccc(N(C)C)cc2)s1`, the result was inactive. Next, `CCSc1nnc(NC(=O)c2csc(C)c2)s1`: “inactive”; `CCOc1ccc(CCNC(=O)CCC(=O)c2cccs2)cc1OCC`: “inactive”. The result for `COCCn1c(=O)[nH]c2cc(C(=O)Nc3cc(OC)c(OC)c(OC)c3)ccc2c1=O` reads “inactive”; that for `CCOC(=O)Cc1csc(NC(=O)c2ccc(OC)c(OC)c2)n1`, “inactive”; that for `COCCNC(=O)CCCn1c(=O)c2ccccc2n(Cc2ccccc2C#N)c1=O`, “inactive”. Next, `COc1ccc(CCNS(=O)(=O)c2ccc(Cl)s2)cc1OC`: “inactive”; `O=C(c1cc(-c2ccc(F)cc2)nc2ccccc12)N1CCN(C2CCS(=O)(=O)C2)CC1` (stereo unspecified): “inactive”; `O=C(Nc1ccc(C(=O)N2CCCC2)cc1)c1cccc(C(F)(F)F)c1`: “inactive”.

As to `CCOc1ccc(CCNC(=O)COc2cc(=O)n(C)c3ccccc23)cc1OCC`, the outcome was inactive.

For the compound `O=S1(=O)c2ccccc2OC(COCc2ccccc2)CN1C1CC1` (stereo unspecified), the compound was called inactive.

With `CC(C)Oc1cccc(C(=O)C2CCCN(C(=O)CCc3cnn(C)c3)C2)c1` (stereo unspecified), the outcome was inactive. Regarding `COc1ccc(-c2nnc3sc(-c4cccs4)nn23)cc1OC`, the compound was called inactive. Next, `c1csc(-c2nc(NCC3CCCO3)c3ccccc3n2)c1` (stereo unspecified): “inactive”; `Cc1cc(NC(=O)COC(=O)c2oc3c(Cl)cccc3c2C)no1`: “inactive”. Regarding `COc1cc(/C=N/Nc2cc(C)nc(NS(=O)(=O)c3ccc(C)cc3)n2)ccc1O`, the call was inactive. Consider `CCOc1ccccc1CNS(=O)(=O)c1cnc[nH]1`, for which the compound was classed as inactive. Next, `CCOc1nc(NC(=O)NS(=O)(=O)Oc2ccccc2Cl)nc(-c2ccccc2)n1`: “inactive”; `Nc1nc(SCc2nc3scc(-c4ccccc4)c3c(=O)[nH]2)n[nH]1`: “inactive”.

`CCCC(=O)Nc1ccc(N2CCN(S(C)(=O)=O)CC2)cc1`: the outcome was inactive. The result for `O=C(O)CCCNC(=O)c1nn(Cc2ccccc2)c(=O)c2ccccc12` reads “inactive”.

In the case of `C/C=C/c1ccc(OCCN2C(=O)NC(C)(C)C2=O)c(OC)c1`, the compound was called inactive. Next, `COc1ccc(C2=Nn3c(nnc3-c3ccccc3F)SC2)cc1OCC1CC1`: “inactive”; `CCc1onc(C)c1C(=O)Nc1ccc(N2CCOCC2)cc1`: “inactive”. Next, `CS(=O)(=O)N1CCN(c2ccccc2NC(=O)c2ccco2)CC1`: “inactive”. The result for `O=C(Nc1nccs1)c1cc(N2CCOCC2)nc2ccccc12` reads “inactive”.

Consider `O=C(Nc1cccnc1Cl)C1=NN(c2ccccc2)C(=O)CC1`, for which the call was inactive. The result for `C[C@@H]1CN([C@H](C)CO)C(=O)c2cc(C3=CCCCC3)cnc2O[C@H]1CN(C)C(=O)CN1CCOCC1` reads “inactive”; that for `CCNc1nc(NCC)nc(N(C)/N=C/c2ccco2)n1`, “inactive”; that for `COc1cc(NC(=O)c2c(-c3ccccc3Cl)noc2C)c2ncccc2c1`, “inactive”.

`CCc1ccc(N(C2C=CS(=O)(=O)C2)S(=O)(=O)c2ccccc2)cc1` (stereo unspecified): the compound was called inactive. For `COc1ccc(CCNC(=O)Cc2ccc3c(c2)OCO3)cc1OC`, the compound was classed as inactive. On to `COc1ccc(CC(=O)c2ccc(OC)c(OC)c2)cc1`, for which the compound was classed as inactive.

Consider `COc1ccc(C(=O)NCC(=O)OCC(=O)NC2CCCCCC2)cc1OC`, for which the compound was called inactive. The result for `COC(=O)C1C(=O)NC(SC)=C(C#N)C1c1ccccc1` (stereo unspecified) reads “inactive”. Next, `COc1cccc(CNC(=O)N[C@@H](CC(C)C)C(=O)O)c1`: “inactive”; `COc1ccc(C2N(c3ccccc3)C(=O)C2(F)F)cc1OC` (stereo unspecified): “inactive”. The result for `COC(=O)C1=C(C)NC(=S)NC1c1cccc(OC)c1` (stereo unspecified) reads “inactive”; that for `Cc1cccc(C2N=C(N)Nc3nc4ccccc4n32)c1` (stereo unspecified), “inactive”. For `CCOc1ccc(C(=O)NCC(=O)Nc2cc(C)ccn2)cc1OCC`, the outcome was inactive.

On to `CCCN(Cc1nnc(-c2ccccc2Cl)o1)C(=O)c1cc2ccccc2o1`, for which the call was inactive. Next, `c1ccc2nc3c(nc2c1)c1ccccc1n3CCN1CCOCC1`: “inactive”; `COc1ccc(CCN(C)C(=O)C(CCSC)NC(=O)c2ccco2)cc1OC` (stereo unspecified): “inactive”; `CC(=O)Nc1ccc(S(=O)(=O)Nc2ccc3c(c2)n(C)c(=O)n3C)c(C)c1`: “inactive”. The result for `COc1nc(N2CCOCC2)nc(-n2cccc2)n1` reads “inactive”; that for `COc1ccc(S(=O)(=O)N(C)c2ccc(C(=O)NCC3CCCO3)cc2)cc1OC` (stereo unspecified), “inactive”; that for `CCC(=O)Nc1cc2nn(-c3ccc(OC)cc3)nc2cc1C`, “inactive”. The result for `COc1ccc(-c2c(NC(=O)c3ccco3)oc3ccc(Cl)cc3c2=O)cc1` reads “inactive”. With `CCOc1cc(NC(=O)c2ccco2)c(OCC)cc1NC(=O)c1cc(OC)c(OC)c(OC)c1`, the call was inactive. The result for `COc1ccc(-c2nc(CCNC(=O)c3ccco3)cs2)cc1OC` reads “inactive”; that for `Cc1ccc(C2(C)NC(=O)N(CC(=O)Nc3ccc(-c4nc5ccc(C)cc5s4)cc3)C2=O)cc1` (stereo unspecified), “inactive”; that for `Cc1ccnc(NC(=O)CNC(=O)c2ccco2)c1`, “inactive”.
